This passage reports outcome and AC50 results from PubChem BioAssay (EPA / NIEHS).

Broadly, the AC50 is the midpoint of the concentration-response curve, whichever way the signal moves.

Test [1] can be described thus: ATG_GRE_CIS: Attagene CIS-FACTORIAL HepG2 Assay for human Glucocorticoid Response Elements (GRE) (AID 2282947). The settings on record: HepG2 GRE cis-reporter, Attagene multiplex mRNA; actives raise or lower the signal. In short, it runs like this: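 Multiplexed cis-reporter mRNA induction, HepG2, 24 h post-dose. RT-PCR, FAM-labelled, HpaI-digested amplicons by CE. Bidirectional fit vs DMSO.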

Test [2] has as its target Hepatocyte nuclear factor 6 (Homo sapiens) (UniProt Q9UBC0). Briefly: ATG_HNF6_CIS: Attagene CIS-FACTORIAL HepG2 Assay for human Hepatocyte Nuclear Factor 6 (HNF6) (AID 2282952). The settings on record: HepG2 Attagene cis-factorial HNF6 reporter transcription; actives raise or lower the signal. In outline:
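Endogenous transcription factor activity in human HepG2 liver cells was captured through cis-regulated reporter constructs. After 24 h treatment, reporter mRNA was measured by RT-PCR with capillary electrophoresis, and activity was fitted in both directions relative to DMSO.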

Test [3] in a line: ATG_PBREM_CIS: Attagene CIS-FACTORIAL HepG2 Assay for human Phenobarbital-responsive Enhancer Module (PBREM) (AID 2282955). The conditions noted are these: HepG2 PBREM cis-reporter, Attagene multiplexed transcription; actives raise or lower the signal. In short, it runs like this:
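Measures endogenous factor action on a phenobarbital-responsive enhancer module. HepG2 transiently carrying cis reporters, 24 h treatment, mRNA read-out by RT-PCR plus capillary electrophoresis.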

A short description of test [4]: ATG_SREBP_CIS: Attagene CIS-FACTORIAL HepG2 Assay for human Sterol Regulatory Element Binding (SREBP) (AID 2282962). The settings on record: HepG2 Attagene cis-factorial SREBP reporter, mRNA; actives raise or lower the signal. In outline:
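Endogenous factor activity is measured in HepG2 through multiplexed reporter units under cis-element control. Following a 24 h incubation, reporter transcripts are reverse-transcribed, PCR-amplified and sized by capillary electrophoresis; activity is fitted in both directions relative to DMSO.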

The target of test [5] is Signal transducer and activator of transcription 3 (Homo sapiens) (UniProt P40763). Briefly: ATG_STAT3_CIS: Attagene CIS-FACTORIAL HepG2 Assay for human Signal Transducer and Activator of Transcription 3 (STAT3) (AID 2282963). The conditions noted are these: HepG2, Attagene cis-factorial STAT3 reporter transcription; actives raise or lower the signal. In outline:
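Cis-factorial format: endogenous transcription factors in HepG2 drive transfected reporter units. After 24 h treatment, reporter RNA was reverse-transcribed, amplified, FAM-labelled and HpaI-digested before CE analysis; activity scored in both directions against DMSO.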

Test [6] deals with Hepatocyte nuclear factor 4-alpha (Homo sapiens) (UniProt P41235). As to the kind of experiment: ATG_HNF4a_TRANS: Attagene TRANS-FACTORIAL HepG2 Assay for human Hepatocyte Nuclear Factor 4 alpha (HNF4a) (AID 2282982; active = hit-call score of the fitted dose curve at least 0.9, where 1 is the maximum). The settings on record: HepG2 HNF4a transactivation reporter, mRNA readout. In short, it runs like this:
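Multiplexed reporter assay: transfected HepG2, 24 h exposure, total RNA → oligo(dT) RT → PCR → 6-FAM extension → HpaI digest → CE fluorescence. DMSO = negative control.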

Test [7] can be described thus: ATG_M_06_TRANS: Attagene TRANS-FACTORIAL HepG2 Assay for M06 Transcription Factor (Internal Marker) (AID 2282983; active = hit-call score of the fitted dose curve at least 0.9, where 1 is the maximum). The conditions noted are these: HepG2 Attagene TRANS M06 internal marker reporter. In outline:
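Human liver HepG2 cells bearing transiently transfected chimeric NR-GAL4 reporter units were treated with chemicals for 24 h. Total RNA was reverse-transcribed, reporter sequences amplified and labelled, then quantified by capillary electrophoresis. Activity was fitted upward relative to DMSO.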

A short description of test [8]: ATG_NF_kB_CIS: Attagene CIS-FACTORIAL HepG2 Assay for human Nuclear Factor Kappa B (NF-kB) (AID 2282991). The settings on record: HepG2 Attagene cis-factorial NF-kB reporter mRNA; actives raise or lower the signal. In short, it runs like this: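 Fluorescence of labelled RT-PCR products separated by capillary electrophoresis gives reporter mRNA levels from transfected HepG2 cells exposed 24 h; values are fitted in both directions relative to DMSO.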

Test [9] is described as follows: ATG_Oct_MLP_CIS: Attagene CIS-FACTORIAL HepG2 Assay for human Octamer-Binding Transcription Factor (Oct) (AID 2282993). The conditions noted are these: HepG2 Attagene cis-factorial Oct reporter, mRNA; actives raise or lower the signal. In outline:
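Cells of the HepG2 line express promoter-controlled reporter sequences whose mRNA levels, after 24 h treatment, are measured by RT-PCR and capillary electrophoresis. Increases and decreases are scored relative to DMSO.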

In test [10] the target is human Peroxisome Proliferator-activated Receptor alpha (PPARa), PPARA (gene 5465) (UniProt Q07869). Briefly: ATG_PPARa_TRANS: Attagene TRANS-FACTORIAL HepG2 Assay for human Peroxisome Proliferator-activated Receptor alpha (PPARa) (AID 2283001; active = hit-call score of the fitted dose curve at least 0.9, where 1 is the maximum). In outline:
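Transfected HepG2 cells treated with test chemical for 24 h. RNA isolated, reverse-transcribed with oligo(dT), PCR-amplified, FAM-labelled and HpaI-digested. Fragments sized by capillary electrophoresis; gain-of-signal fit relative to DMSO.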

Test [11] deals with human Retinoid X Receptor beta (RXRb), RXRB (gene 6257) (UniProt P28702). Briefly: ATG_RXRb_TRANS: Attagene TRANS-FACTORIAL HepG2 Assay for human Retinoid X Receptor beta (RXRb) (AID 2283013; active = hit-call score of the fitted dose curve at least 0.9, where 1 is the maximum). In short, it runs like this: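 Read-out: reporter mRNA induction via RT-PCR plus capillary electrophoresis fluorescence, analysed as signal increase relative to DMSO. Cells were human HepG2, transiently transfected with GAL4-UAS reporter constructs and chimeric receptor-Gal4 fusions, dosed for 24 h.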
Chain of human Retinoid X Receptor beta (RXRb), RXRB (gene 6257) (P28702 whole entry, looked up, the tested form may be a part): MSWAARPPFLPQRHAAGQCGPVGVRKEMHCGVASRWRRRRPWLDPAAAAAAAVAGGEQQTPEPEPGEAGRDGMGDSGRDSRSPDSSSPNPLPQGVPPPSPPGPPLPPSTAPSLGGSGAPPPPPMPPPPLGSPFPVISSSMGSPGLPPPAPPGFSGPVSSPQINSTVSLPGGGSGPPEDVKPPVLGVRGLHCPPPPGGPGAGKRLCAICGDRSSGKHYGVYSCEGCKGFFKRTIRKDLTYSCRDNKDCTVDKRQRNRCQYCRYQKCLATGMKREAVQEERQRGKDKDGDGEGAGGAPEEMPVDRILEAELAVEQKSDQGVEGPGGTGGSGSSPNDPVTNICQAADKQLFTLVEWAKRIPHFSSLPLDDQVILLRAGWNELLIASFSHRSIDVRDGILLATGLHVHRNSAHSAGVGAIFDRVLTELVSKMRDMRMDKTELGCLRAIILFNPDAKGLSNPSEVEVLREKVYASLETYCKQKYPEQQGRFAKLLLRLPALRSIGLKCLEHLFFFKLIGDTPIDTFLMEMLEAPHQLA

Test [12] in a line: TOX21_p53_BLA_p2_viability: Viability Assessment in the Tox21 HCT-116 p53 Agonism Beta-lactamase Assay, Phase 2 (AID 2283591; active = hit-call score of the fitted dose curve at least 0.9, where 1 is the maximum;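 note: compound exposure lasted 16 h at 37 °C; actives lower the ATP signal meaning cytotoxicity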). In short, it runs like this: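 Cytotoxicity readout: CellTiter-Glo ATP luminescence, 30 min at room temperature, after the beta-lactamase read. Cells were HCT116 exposed 16 h at 37C to compounds pin-transferred at 217-fold dilution from DMSO stocks.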

The nature of test [13]: TOX21_p53_BLA_p3_viability: Viability Assessment in the Tox21 HCT-116 p53 Agonism Beta-lactamase Assay, Phase 3 (AID 2283593; active = hit-call score of the fitted dose curve at least 0.9, where 1 is the maximum;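 note: cells exposed to compound for 16 h before reading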). In outline: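 Cellular ATP was quantified by CellTiter-Glo luminescence, read after 30 min at room temperature. Beforehand, HCT116 cells (4000/well) received compound 5 h post-seeding, 217-fold diluted from DMSO, then incubated 16 h at 37C.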
Test [14] concerns the target Cellular tumor antigen p53 (Homo sapiens) (UniProt P04637). Briefly: TOX21_p53_BLA_p5_ratio: Tox21 HCT-116 p53 Agonism Beta-lactamase Assay, Ratio, Phase 5 (AID 2283599; active = hit-call score of the fitted dose curve at least 0.9, where 1 is the maximum). In short, it runs like this:
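Beta-lactamase reporter ratio (blue 460 nm over green 530 nm, 405 nm excitation) after 2 h CCF4-AM loading, in HCT-116 cells exposed 16 h at 37 C to compounds pinned at 217-fold dilution. Increases relative to DMSO baseline scored.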

For test [15] the target is unchanged. As to the kind of experiment: TOX21_p53_BLA_p4_ratio: Tox21 HCT-116 p53 Agonism Beta-lactamase Assay, Ratio, Phase 4 (AID 2283601; active = hit-call score of the fitted dose curve at least 0.9, where 1 is the maximum). In short, it runs like this: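 Signal is the blue/green (460nm/530nm) ratio of cleaved versus uncleaved CCF4-AM substrate, read after 2 h substrate loading. Cells were HCT116 carrying the p53-responsive beta-lactamase reporter, dosed 16 h at 37C, 5% CO2; CellTiter-Glo measured in parallel.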

Test [16] can be described thus: ATG_GLI_CIS: Attagene CIS-FACTORIAL HepG2 Assay for human Zinc Finger Protein GLI1 (AID 2282945). The conditions noted are these: HepG2, Attagene cis-factorial reporter mRNA, GLI element; actives raise or lower the signal. In short, it runs like this:
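Bidirectional curve fits relative to DMSO, using reporter mRNA levels from RT-PCR plus capillary electrophoresis. Cells were HepG2 transiently carrying cis-regulated reporter constructs, harvested 24 h after dosing.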

Test [17] addresses Heat shock factor protein 1 (Homo sapiens) (UniProt Q00613). As to the kind of experiment: ATG_HSE_CIS: Attagene CIS-FACTORIAL HepG2 Assay for human Heat Shock Transcription Factor 1 (HSE) (AID 2282953). The conditions noted are these: HepG2 HSE cis-reporter, Attagene RNA transcription; actives raise or lower the signal. In outline:
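After a 24 h incubation with test chemical, transfected HepG2 cells were harvested for RNA; reporter transcripts were measured by RT-PCR and capillary electrophoresis. Values reflect gain or loss of signal relative to DMSO.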

Test [18] is described as follows: ATG_NRF2_ARE_CIS: Attagene CIS-FACTORIAL HepG2 Assay for human Nuclear Factor Erythroid 2 Related Factor 2 (NFR2) response to Antioxidant Response Elements (ARE) (AID 2282992). The settings on record: HepG2 Attagene ARE/NRF2 reporter, transcription factor activity; actives raise or lower the signal. In outline:
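Endogenous transcription factor activity in human liver HepG2 cells is tracked via a cis-element-driven reporter within a multiplexed set. mRNA induction is read by RT-PCR and capillary electrophoresis after 24 h, with DMSO as baseline.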

For test [19], the target named is Cellular tumor antigen p53 (Homo sapiens) (UniProt P04637). Briefly: TOX21_p53_BLA_p3_ratio: Tox21 HCT-116 p53 Agonism Beta-lactamase Assay, Ratio, Phase 3 (AID 2283596; active = hit-call score of the fitted dose curve at least 0.9, where 1 is the maximum). In outline: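 Cells were seeded at 4000/well, rested 5 h at 37C, then dosed with DMSO compound solutions (217-fold dilution) for 16 h. CCF4-AM substrate was loaded for 2 h at room temperature, and the 460/530 nm emission ratio was fitted for gain of signal versus DMSO.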
Chain of Cellular tumor antigen p53 (Homo sapiens) (P04637 whole entry, looked up): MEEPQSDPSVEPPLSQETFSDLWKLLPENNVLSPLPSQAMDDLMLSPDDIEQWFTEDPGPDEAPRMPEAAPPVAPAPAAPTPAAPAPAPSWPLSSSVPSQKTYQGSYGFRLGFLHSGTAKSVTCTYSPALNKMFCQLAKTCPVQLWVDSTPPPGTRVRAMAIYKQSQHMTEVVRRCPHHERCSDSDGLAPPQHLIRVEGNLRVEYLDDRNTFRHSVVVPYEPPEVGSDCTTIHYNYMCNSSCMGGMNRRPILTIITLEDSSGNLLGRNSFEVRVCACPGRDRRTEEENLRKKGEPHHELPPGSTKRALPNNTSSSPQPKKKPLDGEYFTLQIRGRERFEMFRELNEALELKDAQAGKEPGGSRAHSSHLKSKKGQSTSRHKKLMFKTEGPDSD

A short description of test [20]: TOX21_p53_BLA_p5_viability: Viability Assessment in the Tox21 HCT-116 p53 Agonism Beta-lactamase Assay, Phase 5 (AID 2283600; active = hit-call score of the fitted dose curve at least 0.9, where 1 is the maximum). In outline:
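Viability is taken from cellular ATP content, measured by luciferase luminescence in the same wells after the beta-lactamase ratio read. Cells are seeded at 4000 per well and exposed to DMSO-dissolved compounds, diluted 217-fold, for 16 h.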

Inconclusive results are not listed. Active and inactive are the calls of the source. Rule for the calls, unless noted: active = hit-call score of the fitted dose curve at least 0.9, where 1 is the maximum; inactive = score below 0.9.

Chain of Hepatocyte nuclear factor 4-alpha (Homo sapiens) (P41235 whole entry, looked up): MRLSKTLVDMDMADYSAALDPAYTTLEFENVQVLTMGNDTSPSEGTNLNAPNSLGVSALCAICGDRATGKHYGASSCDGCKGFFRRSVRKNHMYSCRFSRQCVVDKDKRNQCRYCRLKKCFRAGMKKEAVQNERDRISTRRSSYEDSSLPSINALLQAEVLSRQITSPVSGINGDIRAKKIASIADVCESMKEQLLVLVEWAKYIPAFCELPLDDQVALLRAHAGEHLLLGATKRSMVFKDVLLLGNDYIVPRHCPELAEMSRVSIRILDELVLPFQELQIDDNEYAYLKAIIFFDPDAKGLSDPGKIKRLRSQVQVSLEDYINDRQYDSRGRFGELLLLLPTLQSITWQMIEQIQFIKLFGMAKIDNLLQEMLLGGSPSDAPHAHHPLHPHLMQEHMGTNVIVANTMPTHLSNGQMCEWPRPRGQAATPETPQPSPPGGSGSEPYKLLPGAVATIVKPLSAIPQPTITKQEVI
Chain of Hepatocyte nuclear factor 6 (Homo sapiens) (Q9UBC0 whole entry, looked up): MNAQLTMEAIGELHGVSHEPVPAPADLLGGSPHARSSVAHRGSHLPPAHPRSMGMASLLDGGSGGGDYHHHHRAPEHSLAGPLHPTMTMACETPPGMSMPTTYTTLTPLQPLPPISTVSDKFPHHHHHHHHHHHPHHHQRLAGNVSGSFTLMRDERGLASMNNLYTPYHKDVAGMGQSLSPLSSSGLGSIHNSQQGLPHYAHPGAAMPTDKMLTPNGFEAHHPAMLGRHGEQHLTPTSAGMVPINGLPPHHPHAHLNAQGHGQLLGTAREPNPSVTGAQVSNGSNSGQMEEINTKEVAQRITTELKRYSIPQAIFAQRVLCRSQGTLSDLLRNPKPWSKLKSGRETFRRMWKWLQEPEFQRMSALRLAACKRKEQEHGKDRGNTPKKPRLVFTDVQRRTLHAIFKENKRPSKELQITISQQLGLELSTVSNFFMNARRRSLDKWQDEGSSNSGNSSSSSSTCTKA
Chain of Signal transducer and activator of transcription 3 (Homo sapiens) (P40763 whole entry, looked up): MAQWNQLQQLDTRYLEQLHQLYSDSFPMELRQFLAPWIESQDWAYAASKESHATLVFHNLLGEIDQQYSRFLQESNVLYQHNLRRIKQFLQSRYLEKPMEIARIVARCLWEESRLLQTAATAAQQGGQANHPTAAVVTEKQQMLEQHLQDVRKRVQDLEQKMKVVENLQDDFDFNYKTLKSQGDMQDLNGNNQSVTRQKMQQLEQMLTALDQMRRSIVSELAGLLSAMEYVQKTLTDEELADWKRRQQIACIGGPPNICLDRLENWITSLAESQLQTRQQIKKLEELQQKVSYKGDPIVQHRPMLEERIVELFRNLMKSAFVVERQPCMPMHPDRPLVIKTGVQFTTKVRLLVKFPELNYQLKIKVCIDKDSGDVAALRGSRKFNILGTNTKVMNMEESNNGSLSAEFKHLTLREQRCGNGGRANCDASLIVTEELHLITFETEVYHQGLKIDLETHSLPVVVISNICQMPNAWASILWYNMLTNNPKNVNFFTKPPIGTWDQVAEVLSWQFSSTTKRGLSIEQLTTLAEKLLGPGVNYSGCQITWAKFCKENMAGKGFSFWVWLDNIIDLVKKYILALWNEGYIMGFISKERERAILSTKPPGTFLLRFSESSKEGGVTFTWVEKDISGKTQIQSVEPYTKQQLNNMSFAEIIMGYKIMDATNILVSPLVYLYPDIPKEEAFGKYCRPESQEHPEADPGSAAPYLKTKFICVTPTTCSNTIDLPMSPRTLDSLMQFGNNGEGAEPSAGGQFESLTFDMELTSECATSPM
Chain of human Peroxisome Proliferator-activated Receptor alpha (PPARa), PPARA (gene 5465) (Q07869 whole entry, looked up, the tested form may be a part): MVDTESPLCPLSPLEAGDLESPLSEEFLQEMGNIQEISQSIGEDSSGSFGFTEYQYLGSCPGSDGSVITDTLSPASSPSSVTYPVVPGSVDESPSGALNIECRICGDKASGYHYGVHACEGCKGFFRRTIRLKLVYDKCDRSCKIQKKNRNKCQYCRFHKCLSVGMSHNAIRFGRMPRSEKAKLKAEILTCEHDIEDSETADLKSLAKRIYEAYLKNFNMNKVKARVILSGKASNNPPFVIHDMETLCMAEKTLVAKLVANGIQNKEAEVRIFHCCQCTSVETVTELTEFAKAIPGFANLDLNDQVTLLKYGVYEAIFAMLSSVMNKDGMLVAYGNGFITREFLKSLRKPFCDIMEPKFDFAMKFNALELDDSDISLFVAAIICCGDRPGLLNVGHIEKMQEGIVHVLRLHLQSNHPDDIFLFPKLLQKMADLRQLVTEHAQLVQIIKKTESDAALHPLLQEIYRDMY
Chain of Heat shock factor protein 1 (Homo sapiens) (Q00613 whole entry, looked up): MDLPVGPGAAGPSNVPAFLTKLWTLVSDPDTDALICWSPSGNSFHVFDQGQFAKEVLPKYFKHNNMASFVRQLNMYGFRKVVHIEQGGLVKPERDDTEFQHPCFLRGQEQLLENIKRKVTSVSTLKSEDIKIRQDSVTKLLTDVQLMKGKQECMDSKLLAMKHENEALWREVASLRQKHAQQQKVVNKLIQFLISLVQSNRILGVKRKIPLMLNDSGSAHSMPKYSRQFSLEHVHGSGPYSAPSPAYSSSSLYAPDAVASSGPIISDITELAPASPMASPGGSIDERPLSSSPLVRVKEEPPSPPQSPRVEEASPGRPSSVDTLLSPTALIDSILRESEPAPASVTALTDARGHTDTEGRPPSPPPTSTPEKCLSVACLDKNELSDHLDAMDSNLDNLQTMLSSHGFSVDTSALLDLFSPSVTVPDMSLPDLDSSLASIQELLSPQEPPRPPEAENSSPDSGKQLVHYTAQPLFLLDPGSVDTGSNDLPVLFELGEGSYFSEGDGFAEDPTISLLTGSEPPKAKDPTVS

Regarding `CCCOCCC`, the compound was called inactive in [1], in test [2], in test [3], in test [4], in test [5] and in [6]. In addition, the call in [7], in test [8], in test [9], in test [10], in test [11] and in [12] was inactive. The result in test [13], in test [14] and in test [15] was inactive.

As to `CC(=O)Nc1c(I)c(NC(C)=O)c(I)c(C(=O)O)c1I`, the call in test [16], in test [1], in test [17], in test [6], in [7] and in [18] was inactive. For the same compound, the call in test [9] was inactive.

Turning to `Cc1ccccc1S(=O)(=O)O`, the result in [16], in [2], in [17], in test [5], in test [6] and in test [7] was inactive. In addition, the outcome in test [18], in test [10], in test [12], in [13], in test [19] and in [20] was inactive. In addition, the outcome in [15] was inactive.

As to `O=C(Oc1ccccc1)c1ccccc1`, the compound was classed as inactive in test [2], in test [17], in test [3], in test [4], in test [5] and in test [6]. The compound was called inactive in [7], in test [8] and in test [11].

As to `CCCC(=O)OC`, the compound was called inactive in [16], in test [1], in test [2], in test [17], in test [4] and in test [5]. In addition, the compound was classed as inactive in [7], in [18], in test [9], in [10], in test [13] and in test [19]. The result in test [14] was inactive.

As to `Nc1nnc(-c2ccc([N+](=O)[O-])o2)o1`, the compound was called inactive in test [16], in [1], in test [2], in [17], in test [3] and in test [4]. Also, the result in [5], in test [6], in test [8], in [9], in test [10] and in [11] was inactive. Besides, the outcome in test [12], in test [13], in test [19], in [14] and in [20] was inactive. Moreover, the results for the AC50 in test [18] and in test [15] were 20.8 µM (active) and 70.1 µM (active), respectively.

`Cc1cc2nc3c(=O)[nH]c(=O)nc-3n(C[C@H](O)[C@H](O)[C@H](O)CO)c2cc1C`: the result in test [16], in test [1], in test [2], in test [3], in test [6] and in test [7] was inactive. Moreover, the outcome in test [8], in test [18], in [10], in test [12], in test [13] and in test [19] was inactive. For the same compound, the result in test [20] and in test [15] was inactive.

As for `CC/C=C\CC/C=C/C(OCC)OCC`, the compound was classed as inactive in test [1], in test [2], in test [3], in test [4], in test [5] and in [6]. In addition, the result in test [7], in test [9], in [10] and in test [14] was inactive. In addition, the figures for the AC50 in [17], in test [8] and in [18] were 156 µM (active), 100 µM (active) and 26.2 µM (active), respectively.

In the case of `Clc1ccccn1`, the call in test [16], in test [17], in test [4], in test [5], in test [6] and in [7] was inactive. Moreover, the compound was classed as inactive in test [8], in test [18], in [9], in test [13], in test [14] and in test [20].

As for `CCC(C)NC(N)=O` (stereo unspecified), the outcome in test [16], in test [2], in test [17], in [3], in test [4] and in test [5] was inactive. In addition, the compound was classed as inactive in test [7], in [8], in [18], in test [9] and in [19].
